Results: PubChem BioAssay (NCATS)
Inconclusive results are not listed. Values without a mark were called inactive. Calls of active or inactive are those of the source. Calls come from the whole dose curve; as a rule, active = well fitted cell-killing curve with a large enough effect; inconclusive = small, poorly fitted or top-dose-only effect, or effect the other way; inactive = flat fitted curve, though single readings scatter.

test system: C33A; assay: Primary qHTS to identify gynecologic anti-cancer compounds using libraries of approved drugs and bioactive compounds (AID 1345084); conditions: Gynecologic cancer cell panel viability, ATPlite luminescence, 48 h; series mostly up to 57.5 µM; activity change, negative = cytotoxicity: at the top concentration; note: nearly all actives have a fitted effect of over 55% in size
Summary of the method: (§1)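 Cells, 1,000 per well, plated 16 h, then exposed 48 h at 37 C to compounds. Viability by ATPlite luminescence after 15 min at room temperature.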
% is set by controls: 0 for no effect and ±100 for the full control effect; potency is the fitted concentration of half-maximal effect.

Question: For CC(C)(C)c1nnc(NS(=O)(=O)c2ccc(N)cc2)s1, which “activity change, negative = cytotoxicity” value is on record?
Answer: Its value is 6.35%.

Question: Which “activity change, negative = cytotoxicity” value does the source give for N=C(N)N here?
Answer: The value was 11.7%.

Question: With Cc1ccc(C(=O)c2ccc(CC(=O)O)n2C)cc1 as the molecule, how does the “activity change, negative = cytotoxicity” value read?
Answer: The value was -13.9%.

Question: CCCCCCCC/C=C/C(=O)O was tested. Which “activity change, negative = cytotoxicity” value did it give?
Answer: The value was 1.63%.

Question: With O=C(/C=C/c1ccccc1)NCCO as the molecule, how does the “activity change, negative = cytotoxicity” value read?
Answer: Its value is -12.4%.

Question: COc1cc2c3cc1Oc1cc(ccc1O)C[C@@H]1c4c(cc(OC)c(O)c4Oc4ccc(cc4)C[C@@H]3N(C)CC2)CC[N+]1(C)C was tested. Which “activity change, negative = cytotoxicity” value did it give?
Answer: The value was -0.978%.

Question: O=C(O)Cc1ccc2c(c1)C(=O)c1ccccc1CO2 was tested. Which “activity change, negative = cytotoxicity” value did it give?
Answer: Its value is -1.42%.

Question: How did the “activity change, negative = cytotoxicity” value turn out when O=C(Nc1ccc(C(=O)O)c(O)c1)c1ccccc1 was run?
Answer: Its value is 8%.

Question: With CO[C@@]1(NC(=O)Cc2cccs2)C(=O)N2C(C(=O)O)=C(COC(N)=O)CS[C@@H]21 as the molecule, how does the “activity change, negative = cytotoxicity” value read?
Answer: The value was -2.85%.

Question: For Nc1ccc(O)c(C(=O)O)c1, which “activity change, negative = cytotoxicity” value is on record?
Answer: Its value is 10.2%.

Question: C=CCCCCCCCCC(=O)O was tested. Which “activity change, negative = cytotoxicity” value did it give?
Answer: The value was -7.61%.

Question: Which “activity change, negative = cytotoxicity” value does the source give for Nc1c(CC(=O)O)cccc1C(=O)c1ccc(Br)cc1 here?
Answer: Its value is -4.26%.

Question: Which “activity change, negative = cytotoxicity” value does the source give for O=C(OCc1ccccc1)c1ccccc1 here?
Answer: The value was 7.7%.

Question: Which “activity change, negative = cytotoxicity” value does the source give for CCCCCCCCCCCCOCCO here?
Answer: Its value is 6.01%.

Question: CN(C)[C@@H]1C(=O)C(C(=O)NCN2CCCC2)=C(O)[C@@]2(O)C(=O)C3=C(O)c4c(O)cccc4[C@@](C)(O)C3C[C@@H]12 (some centres not stated) was tested. Which “activity change, negative = cytotoxicity” value did it give?
Answer: The value was -3.89%.

Question: For O=C(O)Cc1ccc(-c2ccccc2)cc1, which “activity change, negative = cytotoxicity” value is on record?
Answer: The value was 0.745%.

Question: Which “activity change, negative = cytotoxicity” value does the source give for Cc1c(Nc2ncccc2C(=O)O)cccc1C(F)(F)F here?
Answer: Its value is -9.89%.

Question: CC(C(=O)O)c1ccc2c(c1)[nH]c1ccc(Cl)cc12 (configuration not stated) was tested. Which Potency did it give?
Answer: Its Potency is “inactive”.

Question: CCCOC(=O)c1ccc(O)cc1 was tested. Which “activity change, negative = cytotoxicity” value did it give?
Answer: Its value is -2.52% [at 116 µM].

Question: CCCCCCCCCCCC(=O)[O][Sn]([CH2]CCC)([CH2]CCC)[O]C(=O)CCCCCCCCCCC was tested. Which “activity change, negative = cytotoxicity” value did it give?
Answer: Its value is -5.43%.

Question: How did the “activity change, negative = cytotoxicity” value turn out when O=C(O)/C=C\C(=O)O was run?
Answer: The value was 9.83%.

Question: With CCOC(=O)c1ccccc1O as the molecule, how does the “activity change, negative = cytotoxicity” value read?
Answer: The value was -6.92%.

Question: Cc1c(N)c(=O)n(-c2ccccc2)n1C was tested. Which “activity change, negative = cytotoxicity” value did it give?
Answer: Its value is -12.1%.

Question: Which “activity change, negative = cytotoxicity” value does the source give for C[N+]1(C)[C@@H]2CC(OC(=O)[C@H](CO)c3ccccc3)C[C@H]1[C@@H]1O[C@@H]12 (some centres not stated) here?
Answer: Its value is 10.7%.

Question: How did the “activity change, negative = cytotoxicity” value turn out when c1ccc2sc(SSc3nc4ccccc4s3)nc2c1 was run?
Answer: Its value is 11.2% [at 25.3 µM].

Question: For COc1cc(NC(C)CCCN)c2ncccc2c1 (configuration not stated), which “activity change, negative = cytotoxicity” value is on record?
Answer: The value was -11.2%.

Question: CCCC(=O)OC[C@@H](OC(=O)CCC)[C@@H](OC(=O)CCC)[C@H](Cn1c2nc(=O)[nH]c(=O)c-2nc2cc(C)c(C)cc21)OC(=O)CCC was tested. Which “activity change, negative = cytotoxicity” value did it give?
Answer: Its value is -5.88%.

Question: CC(=O)c1ccc(OCC(=O)N2CCCCC2)cc1 was tested. Which “activity change, negative = cytotoxicity” value did it give?
Answer: Its value is -1.71%.

Question: With CCOc1ccc2nc(S(N)(=O)=O)sc2c1 as the molecule, how does the “activity change, negative = cytotoxicity” value read?
Answer: The value was 3.4%.

Question: CN(C)CCn1nnnc1SCC1=C(C(=O)O)N2C(=O)[C@@H](NC(=O)Cc3csc(N)n3)[C@H]2SC1 was tested. Which “activity change, negative = cytotoxicity” value did it give?
Answer: The value was 15%.

Question: Which “activity change, negative = cytotoxicity” value does the source give for CCCCCCCCCCCCCCCC(=O)OC(C)C here?
Answer: The value was -6.53%.

Question: Which “activity change, negative = cytotoxicity” value does the source give for CCCCCCCCCCCCCCCCCC(=O)O here?
Answer: Its value is -0.325%.

Question: For CNC(=O)c1c(I)c(NC(=O)CCCCC(=O)Nc2c(I)c(C(=O)O)c(I)c(C(=O)NC)c2I)c(I)c(C(=O)O)c1I, which “activity change, negative = cytotoxicity” value is on record?
Answer: Its value is -1.27%.

Question: Which “activity change, negative = cytotoxicity” value does the source give for CCC1C(=O)OCC1Cc1cncn1C (configuration not stated) here?
Answer: The value was 6.74%.

Question: For Nc1ccc(C(=O)O)c(O)c1, which “activity change, negative = cytotoxicity” value is on record?
Answer: The value was 4.89%.

Question: How did the Potency turn out when [O-][n+]1ccccc1SSc1cccc[n+]1[O-] was run?
Answer: Its Potency is 1.12 µM (active).

test system: CAOV3; assay: as above; conditions: Gynecologic cancer cell panel viability, ATPlite luminescence, 48 h; series mostly up to 57.5 µM; activity change, negative = cytotoxicity: at the top concentration
Summary of the method: as §1

Question: For CC(C)(C)c1nnc(NS(=O)(=O)c2ccc(N)cc2)s1, which “activity change, negative = cytotoxicity” value is on record?
Answer: Its value is 7.23%.

Question: How did the “activity change, negative = cytotoxicity” value turn out when N=C(N)N was run?
Answer: Its value is 1.52%.

Question: For Cc1ccc(C(=O)c2ccc(CC(=O)O)n2C)cc1, which “activity change, negative = cytotoxicity” value is on record?
Answer: The value was -4.49%.

Question: CCCCCCCC/C=C/C(=O)O was tested. Which “activity change, negative = cytotoxicity” value did it give?
Answer: Its value is 13.6%.

Question: With O=C(/C=C/c1ccccc1)NCCO as the molecule, how does the “activity change, negative = cytotoxicity” value read?
Answer: The value was -23.4%.

Question: Which “activity change, negative = cytotoxicity” value does the source give for COc1cc2c3cc1Oc1cc(ccc1O)C[C@@H]1c4c(cc(OC)c(O)c4Oc4ccc(cc4)C[C@@H]3N(C)CC2)CC[N+]1(C)C here?
Answer: The value was -5.19%.

Question: With O=C(O)Cc1ccc2c(c1)C(=O)c1ccccc1CO2 as the molecule, how does the “activity change, negative = cytotoxicity” value read?
Answer: The value was 17.6%.

Question: Which “activity change, negative = cytotoxicity” value does the source give for O=C(Nc1ccc(C(=O)O)c(O)c1)c1ccccc1 here?
Answer: The value was -7.41%.

Question: With CO[C@@]1(NC(=O)Cc2cccs2)C(=O)N2C(C(=O)O)=C(COC(N)=O)CS[C@@H]21 as the molecule, how does the “activity change, negative = cytotoxicity” value read?
Answer: The value was 4.58%.

Question: How did the “activity change, negative = cytotoxicity” value turn out when Nc1ccc(O)c(C(=O)O)c1 was run?
Answer: Its value is -0.266%.

Question: For C=CCCCCCCCCC(=O)O, which “activity change, negative = cytotoxicity” value is on record?
Answer: Its value is 3.68%.

Question: How did the “activity change, negative = cytotoxicity” value turn out when Nc1c(CC(=O)O)cccc1C(=O)c1ccc(Br)cc1 was run?
Answer: Its value is 0.86%.

Question: Which “activity change, negative = cytotoxicity” value does the source give for O=C(OCc1ccccc1)c1ccccc1 here?
Answer: Its value is -2.51%.

Question: How did the “activity change, negative = cytotoxicity” value turn out when CCCCCCCCCCCCOCCO was run?
Answer: Its value is -0.376%.

Question: With CN(C)[C@@H]1C(=O)C(C(=O)NCN2CCCC2)=C(O)[C@@]2(O)C(=O)C3=C(O)c4c(O)cccc4[C@@](C)(O)C3C[C@@H]12 (some centres not stated) as the molecule, how does the “activity change, negative = cytotoxicity” value read?
Answer: The value was -9.24%.

Question: Which “activity change, negative = cytotoxicity” value does the source give for O=C(O)Cc1ccc(-c2ccccc2)cc1 here?
Answer: Its value is 1.8%.

Question: How did the “activity change, negative = cytotoxicity” value turn out when Cc1c(Nc2ncccc2C(=O)O)cccc1C(F)(F)F was run?
Answer: Its value is -26.5%.

Question: With CC(C(=O)O)c1ccc2c(c1)[nH]c1ccc(Cl)cc12 (configuration not stated) as the molecule, how does the “activity change, negative = cytotoxicity” value read?
Answer: Its value is 14.2%.

Question: With CCCOC(=O)c1ccc(O)cc1 as the molecule, how does the “activity change, negative = cytotoxicity” value read?
Answer: The value was -2.68% [at 116 µM].

Question: With CCCCCCCCCCCC(=O)[O][Sn]([CH2]CCC)([CH2]CCC)[O]C(=O)CCCCCCCCCCC as the molecule, how does the “activity change, negative = cytotoxicity” value read?
Answer: Its value is -6.52%.

Question: For O=C(O)/C=C\C(=O)O, which “activity change, negative = cytotoxicity” value is on record?
Answer: Its value is 12.9%.

Question: For CCOC(=O)c1ccccc1O, which “activity change, negative = cytotoxicity” value is on record?
Answer: The value was -11.2%.

Question: With Cc1c(N)c(=O)n(-c2ccccc2)n1C as the molecule, how does the “activity change, negative = cytotoxicity” value read?
Answer: The value was 11.8%.

Question: C[N+]1(C)[C@@H]2CC(OC(=O)[C@H](CO)c3ccccc3)C[C@H]1[C@@H]1O[C@@H]12 (some centres not stated) was tested. Which “activity change, negative = cytotoxicity” value did it give?
Answer: Its value is 24.4%.

Question: c1ccc2sc(SSc3nc4ccccc4s3)nc2c1 was tested. Which “activity change, negative = cytotoxicity” value did it give?
Answer: Its value is 1.77% [at 25.3 µM].

Question: For COc1cc(NC(C)CCCN)c2ncccc2c1 (configuration not stated), which “activity change, negative = cytotoxicity” value is on record?
Answer: Its value is -1.95%.

Question: CCCC(=O)OC[C@@H](OC(=O)CCC)[C@@H](OC(=O)CCC)[C@H](Cn1c2nc(=O)[nH]c(=O)c-2nc2cc(C)c(C)cc21)OC(=O)CCC was tested. Which “activity change, negative = cytotoxicity” value did it give?
Answer: The value was -14.2%.

Question: For CC(=O)c1ccc(OCC(=O)N2CCCCC2)cc1, which “activity change, negative = cytotoxicity” value is on record?
Answer: The value was 10.6%.

Question: CCOc1ccc2nc(S(N)(=O)=O)sc2c1 was tested. Which “activity change, negative = cytotoxicity” value did it give?
Answer: Its value is 4.29%.

Question: Which “activity change, negative = cytotoxicity” value does the source give for CN(C)CCn1nnnc1SCC1=C(C(=O)O)N2C(=O)[C@@H](NC(=O)Cc3csc(N)n3)[C@H]2SC1 here?
Answer: Its value is -5.49%.

Question: CCCCCCCCCCCCCCCC(=O)OC(C)C was tested. Which “activity change, negative = cytotoxicity” value did it give?
Answer: The value was 10.7%.

Question: With CCCCCCCCCCCCCCCCCC(=O)O as the molecule, how does the “activity change, negative = cytotoxicity” value read?
Answer: The value was -6.94%.

Question: Which “activity change, negative = cytotoxicity” value does the source give for CNC(=O)c1c(I)c(NC(=O)CCCCC(=O)Nc2c(I)c(C(=O)O)c(I)c(C(=O)NC)c2I)c(I)c(C(=O)O)c1I here?
Answer: The value was 1.23%.

Question: Which “activity change, negative = cytotoxicity” value does the source give for CCC1C(=O)OCC1Cc1cncn1C (configuration not stated) here?
Answer: The value was 2.42%.

Question: How did the “activity change, negative = cytotoxicity” value turn out when Nc1ccc(C(=O)O)c(O)c1 was run?
Answer: The value was -3.87%.

Question: With [O-][n+]1ccccc1SSc1cccc[n+]1[O-] as the molecule, how does the Potency read?
Answer: The Potency was 2.82 µM (active).
